Bioassay records from PubChem BioAssay.
An excerpt weighted towards active compounds, which were near 12% of everything screened.
G9a inh: blocks human histone lysine methyltransferase G9a; actives 8.8% (n = 350,000); Potency, µM (highest dose often 102 µM), for inactives: at the highest dose activity, negative = inhibition, usual class: inhibitors; G9a H3K9 monomethylation, AlphaScreen, 2 h; further: on the % scale 0 is the no-effect control and ±100 the full control effect; nearly all actives have a fitted effect of over 75% in size
Target sequence (Q96KQ7 913-1193 limits assumed): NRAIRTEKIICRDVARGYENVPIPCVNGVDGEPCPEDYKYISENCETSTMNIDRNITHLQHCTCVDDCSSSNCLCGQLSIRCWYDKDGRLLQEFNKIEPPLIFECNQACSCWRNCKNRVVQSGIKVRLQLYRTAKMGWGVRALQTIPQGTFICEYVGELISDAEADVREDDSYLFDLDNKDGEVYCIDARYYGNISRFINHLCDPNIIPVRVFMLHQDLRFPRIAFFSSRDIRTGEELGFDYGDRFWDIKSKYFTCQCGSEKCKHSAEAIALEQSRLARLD
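Signal arises when biotinylated H3K9 peptide, once monomethylated, bridges streptavidin donor and antibody-captured acceptor beads. Enzyme at 20 nM was preincubated 15 min with test compounds; peptide 500 nM and SAM 20 uM then reacted for 2 h.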
HP1b chromo inh: HP1-beta chromodomain-methylated histone interaction inhibition. AlphaScreen HP1-beta / biotin-H3K9me3 peptide binding. Potency, µM (highest dose often 114 µM), for inactives: top-dose activity change, negative = inhibition, most hits filed as inhibitors. P83916. AID 540317. actives 0.56% (n = 390,000); further: nearly all actives have a fitted effect of over 70% in size
Target sequence (P83916 whole entry, looked up): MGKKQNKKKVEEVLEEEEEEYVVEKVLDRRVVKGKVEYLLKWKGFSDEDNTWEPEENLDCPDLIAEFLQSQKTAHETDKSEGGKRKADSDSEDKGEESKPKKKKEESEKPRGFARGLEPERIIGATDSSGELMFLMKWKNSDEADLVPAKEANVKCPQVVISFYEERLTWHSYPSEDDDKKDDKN
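AlphaScreen: HP1-beta (50 nM) preformed 30 min with biotin-H3(1-18)K9me3 peptide (50 nM) in PBS pH 7.4, 0.01% Tween-20. Compound added for 30 min at RT, then streptavidin donor/nickel chelate acceptor beads (10 ug/mL) for 30 min.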
JMJD2A Tudor inh: blocks the human JMJD2A Tudor domain; O75164; AlphaScreen JMJD2A-Tudor / H3K4me3 peptide binding; Potency, µM (highest dose often 114 µM), for inactives: at the top dose activity change, negative = inhibition, most hits filed as inhibitors; actives 4.4% (n = 390,000); AID 504339; further: on the % scale 0 is the no-effect control and ±100 the full control effect; nearly all actives have a fitted effect of over 50% in size
BAZ2B inh: inhibitors of human BAZ2B bromodomain. Q9UIF8. AlphaScreen BAZ2B-H3K14Ac peptide displacement. Potency, µM (top dose mostly 114 µM), inactives show at the highest dose activity change, negative = inhibition, most hits filed as inhibitors. actives 4.4% (n = 360,000). AID 504333; further: on the % scale 0 is the no-effect control and ±100 the full control effect; nearly all actives have a fitted effect of over 60% in size
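AlphaScreen luminescence quantifies BAZ2B engagement of H3K14Ac peptide; the protein and biotinylated peptide are both at 50 nM final, buffer PBS pH 7.4 with 0.01% Tween-20, all steps at room temperature.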
Sfp inh: blocks B. subtilis Sfp PPTase activity; actives 3.5% (n = 310,000); Potency, µM, for inactives: largest response in the series, negative = inhibition, usual class: inhibitors; Biochemical Sfp PPTase activity, qHTS; Q9F4F7; AID 1490;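 further: the enzyme is Sfp with the accession as filed and its product quenches rhodamine fluorescence; 0% = enzyme reaction without inhibitor and -100% = no enzyme wells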
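With Hepes-Na pH 7.6 buffer containing 10 mM MgCl2, Sfp (15 nM) modified BHQ-2-YbbR (12.5 uM) using rhodamine-CoA (5 uM). Two reads 30 minutes apart at 525/598 nm yielded each well's rate.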
* = called active by the depositor; ? = inconclusive; . = not tested or not shown; [ ] = dose if it differs, or a comment. The call rests on the fitted dose curve; in most records, active means well fitted curve in the direction sought with a large enough effect; inconclusive means small, poorly fitted or top-dose-only effect, or another doubt; inactive means no such curve, though single readings can be large; an effect the other way counts as inactive or inconclusive. Potency means the concentration at half of the fitted maximal effect.

SMILES | G9a inh | HP1b chromo inh | JMJD2A Tudor inh | BAZ2B inh | Sfp inh
O=C(NC1=C(Nc2ccc(Cl)cc2)C(=O)c2ccccc2C1=O)c1ccccc1 | 7.9µM* | ? | -3%[57.1 µM] | ? | 56µM*
CC(C)c1ccc(N(C(=O)c2snc(C(N)=O)c2N)C(C(=O)NCC2CCCO2)c2ccc(N(C)C)cc2)cc1 (stereo not given) | 13µM* | ? | 18µM* | 22µM* | 3%
CCN(Cc1ccncc1)C(=O)CC1C(=O)NCCN1Cc1ccc(F)c(F)c1 (stereo not given) | ? | 70% | -10% | -29% | 79µM*
CC(Oc1ccc(C(=O)c2ccccc2)cc1)C(=O)Nc1ccc(S(N)(=O)=O)cc1 (stereo not given) | 6%[59 µM] | 9% | -3% | ? | 13%
CCCCCCc1c(O)c2ccccc2[nH]c1=O | -3%[59 µM] | 9% | -21% | -3% | 8%
Cc1cc(C2=NNC(=NCCc3ccccc3)SC2)c(C)n1-c1c(C)n(C)n(-c2ccccc2)c1=O | -11%[59 µM] | -7% | -10% | -9% | -23%
CCOC(=O)Cn1c(=O)c2c(nc(N3CCOCC3)n2C)n(C)c1=O | 8% | 10% | -4% | 5% | 8%
c1ccc(CSc2ncn[nH]2)nc1 | 45µM* | 0% | -7% | -27% | 10%
CCOc1cc(C#N)c(-n2nnc3c(sc4nc(C)cc(C)c43)c2=O)cc1OCC | 16µM* | 7% | -14% | -16% | .
CN(C)c1ccc(C=c2c3cc([N+](=O)[O-])ccc3n3c2cc(-c2ccccc2)[n+]3C)cc1 | . | 11µM* | 11µM* | . | .
O=C(N/N=C/c1ccncc1)c1cc2c(ccc3ccccc32)o1 | 14%[12.7 µM] | 37% | -22% | -2% | 5%
CS(=O)(=O)N(Cc1ccc(Cl)cc1)c1ccc(C(=O)N2CCN(c3ccccc3)CC2)cc1 | 7.9µM* | -5% | 89µM* | ? | -15%
Nc1cc(=O)[nH]c(=O)n1-c1cccc(F)c1 | 6% | 22% | 2% | -13% | 12%
COc1cc2cc(CCOC(=O)N3CCCCC3)oc(=O)c2cc1OC | 5%[0.501 µM] | ? | -18% | 6% | .
CC(/C=N/n1c(-c2ccc(Cl)cc2)n[nH]c1=S)=C\c1ccco1 | 10µM* | 5% | ? | 2% | -29%
CN(C(=O)CSc1nc(-c2ccc(C(C)(C)C)cc2)c(C#N)c(=O)[nH]1)C1CCCCC1 | 45µM* | 25% | -16% | -27%[57.1 µM] | -7%
CCOc1cc(/C=C2/NC(=O)N(Cc3ccccc3F)C2=O)ccc1O | -1%[59 µM] | 21% | -2% | 8% | 1%
CCCc1cc(C(=O)N2CCCC(N3CCN(c4ccccc4C)CC3)C2)n(C)n1 (stereo not given) | 19% | 26% | -24% | -16% | 9%
COc1ccc(C(=O)c2ccc(O)cc2)c(O)c1O | . | . | . | . | 28µM*
CCc1ccc(NC(=O)CCc2c(C)n(C)c3cc(-c4ccccc4C)nn3c2=O)cc1 | 1%[59 µM] | 27%[57 µM] | 2% | 2% | .
O=C(NC(=S)Nc1cccc(C(F)(F)F)c1)c1ccc2nonc2c1 | 45µM* | ? | ? | ? | ?
OCCNCCCOc1cc(Cl)ccc1Cl | -20% | 36% | -19% | -2% | -93%
Cc1ccc(C)c(N=Cc2ccc(-c3ccc([N+](=O)[O-])cc3)o2)c1 | 35µM* | ? | 56µM* | ? | 19%
CC(=O)Oc1ccc(C(=O)Nc2ccc(C3(C#N)CCCC3)cc2)cc1 | ? | 28% | -7% | -8% | 6%
Cc1nnc(SCC(=O)c2cc(C)n(-c3ccc4c(c3)OCO4)c2C)s1 | ? | -22% | ? | 45µM* | -15%
SMILES | G9a inh | HP1b chromo inh | JMJD2A Tudor inh | BAZ2B inh | Sfp inh
COc1ccc(C2=Nc3ccc(C)cc3NC(c3ccc(Cl)cc3)=N2)cc1 | 7%[59 µM] | 11% | -24% | -2% | .
c1cncc(-c2nn3c(Cn4nnc5ccccc54)nnc3s2)c1 | 13%[2.33 µM] | -22% | -9% | 14% | 32µM*
Cc1oc(-c2cccc(F)c2)nc1CN1CCCN(C(=O)c2ccco2)CC1 | 4% | 30% | -19% | -25% | 26%
Cc1ccc(/C=N/NC(=O)c2cccc(NC(=O)c3ccccc3Cl)c2)o1 | -14% | -16% | -33% | -20% | 6%
CCCCn1c(O)c(/C=C/C=C/C=Nc2ccccc2)sc1=S | 2.8µM* | 3.2µM* | ? | 6.3µM* | -34%
COC(=O)c1ccccc1NC(=S)NC(=O)C1CC1 | 50µM* | 25% | -12% | ? | -2%
Cc1nc2ccccn2c1C(=O)N/N=C/c1ccc(F)cc1 | 18% | 21% | -15% | 7% | 36%
CCOC(=O)c1cnc(-n2nc(C)cc2C)nc1Nc1ccc2c(c1)OCO2 | ? | . | . | -25% | 4%
Cc1ccc(CNC(=O)c2cn(C3CCCCC3)c(=O)c3c2c2ccccc2n3C)o1 | 50µM* | -2% | -34% | -32% | 18µM*
CC(=O)Nc1ccc(S(=O)(=O)N[C@@H](C)C(=O)Nc2ccc(N3CCOCC3)cc2)cc1 | ? | 6% | -9% | 1% | 6%
Cc1cccc(Nc2nc(-c3ccc(O)c(O)c3)cs2)n1 | 40µM* | ? | ? | 50µM* | -12%
Cc1nc2nc(-c3ccc(Cl)cc3)[nH]n2c(=O)c1Cc1ccccc1 | -6%[59 µM] | 20% | -13% | 6% | 20%
Cc1cc(C(=O)NNc2ccc(F)cc2F)no1 | -103%[59 µM] | 47% | 8% | 0% | 8%
CN1CCN(Cc2c(O)ccc3occ(C(=O)c4ccccc4)c23)CC1 | -9%[59 µM] | 8% | -16% | -4% | 8%
CC(C)(C)S(=O)(=O)/C(C#N)=N/Nc1ccc(Cl)cc1 | 35µM* | 3% | ? | ? | 23%
O=C1NC(=O)/C(=C/c2ccccc2OCc2ccccc2)S1 | 40µM* | 9% | -23% | -33% | -20%
O=C(CCN1C(=O)/C(=C/c2ccc(Cl)cc2)SC1=S)Nc1ccc(C(=O)O)cc1 | ? | 71µM* | ? | -16% | -4%
S=C(NCCCc1cnc[nH]1)NCCCN(Cc1ccc(Cl)cc1)c1ccc(Br)cn1 | . | . | 50µM* | . | .
CCCc1cc(C(=O)Cc2ccc(F)cc2)c(O)cc1O | -12%[12.7 µM] | 88% | -21%[11.4 µM] | 9% | -16%
CCOC(=O)c1c(CN2CCN(c3ccccc3)CC2)oc2cc(Br)c(O)cc12 | 50µM* | -6% | 50µM* | ? | 7%
COc1ccccc1-c1cc2nc(C)c(CCC(=O)NCc3ccco3)c(C)n2n1 | 50µM* | 13% | ? | -9% | 10%
CC1CCCN(Cc2nc3c(c(=O)n(C)c(=O)n3C)n2Cc2c(F)cccc2Cl)C1 (stereo not given) | ? | 12% | -18% | -11% | 15%
O=C(O/N=C\c1ccc(N2CCOCC2)c([N+](=O)[O-])c1)c1ccc(F)cc1 | ? | ? | ? | ? | 6%
COc1cccc(CN2CCN(Cc3cc(OC)c(OC)c(OC)c3)CC2)c1OC | 2.8µM* | ? | 7.9µM* | 56µM* | -20%
CCOc1cc(/C=C2\C(=O)N(CCc3ccc(OC)c(OC)c3)C(C)=C2C(=O)OC)ccc1O | ? | ? | 40µM* | 50µM* | 50µM*
CCn1c(SCC(=O)Nc2cc(NC(C)=O)ccc2OC)nnc1-c1ccccn1 | -8%[59 µM] | 19% | 50µM* | ? | 11%
COc1ccccc1N1CC(C)C(=O)NC1=S (stereo not given) | 15%[59 µM] | 6% | ? | 1% | 6%
NS(=O)(=O)c1ccc(NC(=O)COC(=O)CSCc2ccc(F)cc2)cc1 | -2%[12.7 µM] | 60% | 1% | -5% | .
